Compound activity as filed in PubChem BioAssay.
A selection: hits, their analogues and other compounds. The true share with any hit is near 2.6%.
PKA-R1A activ: PKA-R1A complex activation; activation, % at 11.4 µM; 0.083% of 340,000 active; PKA-R1A dissociation, Cy5-IP20 fluorescence polarization; scaled: DMSO 0%, 113 µM cGMP 100%; P00514+P68181;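 active means percent activation above the mean of all tested compounds plus 3 SD, cut at about 19% in these data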;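 further: higher means more PKAc released from R1A so a rise in polarization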
pPAFAH inh: inhibitors of human plasma PAF acetylhydrolase (pPAFAH) | 1.5% of 330,000 active | inhibition, % at 3.39 µM | recombinant pPAFAH, FP-rhodamine probe fluorescence polarization | Q13093;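 active means inhibition above the mean inhibition across the screen plus 3 SD, cut at about 25% in these data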;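 further: inhibitors block binding of the rhodamine activity-based probe so polarization drops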
PAFAH1B3 FP inh: PAFAH1B3 (human) inhibition; Q15102; recombinant PAFAH1B3, FP-rhodamine probe, fluorescence polarization; inhibition, % at 3.39 µM; 0.28% of 340,000 active;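 active means inhibition above the screen-wide average of all tested compounds plus 3 SD, cut at about 25% in these data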
Target sequence (Q15102 whole entry, looked up): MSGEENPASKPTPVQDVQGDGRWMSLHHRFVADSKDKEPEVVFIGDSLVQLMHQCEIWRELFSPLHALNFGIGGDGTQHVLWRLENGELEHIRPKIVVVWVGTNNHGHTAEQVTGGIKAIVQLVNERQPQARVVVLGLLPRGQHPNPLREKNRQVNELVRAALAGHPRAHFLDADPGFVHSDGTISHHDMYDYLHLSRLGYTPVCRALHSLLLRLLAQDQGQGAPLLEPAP
PAFAH2 inh: PAFAH2 (human) inhibition; Q99487; recombinant PAFAH2, FP-rhodamine activity probe, fluorescence polarization; inhibition, % at 3.39 µM; 0.99% of 340,000 active;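 active means inhibition above the mean over all tested compounds plus 3 SD, cut at about 30% in these data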;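 further: inhibitors block probe labeling of enzyme so polarization drops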
PAFAH1B2 FP inh: blocks human PAF acetylhydrolase 1b catalytic subunit 2; P68402; recombinant PAFAH1B2, FP-rhodamine activity probe, fluorescence polarization; inhibition, % at 3.39 µM; 1.2% of 340,000 active; AID 492953;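 active means inhibition above the mean of all tested compounds plus 3 SD, cut at about 24% in these data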
Target sequence (P68402 whole entry, looked up): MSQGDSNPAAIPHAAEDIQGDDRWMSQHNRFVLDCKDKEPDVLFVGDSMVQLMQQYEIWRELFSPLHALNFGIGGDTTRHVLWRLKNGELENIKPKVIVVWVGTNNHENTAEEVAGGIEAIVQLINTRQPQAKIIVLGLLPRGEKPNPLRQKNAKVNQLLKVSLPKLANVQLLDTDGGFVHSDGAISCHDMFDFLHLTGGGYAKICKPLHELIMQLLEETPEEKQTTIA
PKA-R2B activ: PKA-R2B complex activation | 0.079% of 340,000 active | PKA-R2B holoenzyme dissociation, Cy5-IP20 fluorescence polarization; R2B truncated from residue 108, S112A mutant; 0% DMSO only, 100% 113 µM cGMP | AID 504700 | P22694+P31323 | activation, % at 11.4 µM;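 active means activation above a cutoff set at the mean over all compounds plus 3 SD, cut at about 18% in these data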;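 further: higher means more holoenzyme dissociation and a rise in polarization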
Large screens that a line does not name were inactive.

Cc1cc(Cl)ccc1OCC(=O)OCC(=O)N1CCC(C(N)=O)CC1	none
Cc1ccc(-n2c(C)cc(/C=C3\SC(=O)NC3=O)c2C)cc1	none
Cc1ccc(/C=C/C2=Cc3c(sc(NC(=O)CSc4n[nH]c(N)n4)c3C#N)C(C)(C)C2)o1	pPAFAH inh 58 (no result: PKA-R1A activ, PAFAH1B3 FP inh, PAFAH2 inh, PAFAH1B2 FP inh, PKA-R2B activ)
Cc1cccc(NS(=O)(=O)c2cccc(C(=O)NCCCN3CCCC3=O)c2)c1	pPAFAH inh 27.8
Cc1ccc(-n2c(Cc3cccn3C)nnc2SCC(=O)NCc2ccco2)cc1	pPAFAH inh 29
O=C(CCn1nnc2ccccc21)Nc1nnc(Cc2ccccc2)s1	PAFAH1B2 FP inh 27
Fc1ccccc1-c1n[nH]c(=S)n1Cc1ccccc1	none
COc1ccc(NS(=O)(=O)c2cccc(C(=O)NCC(c3ccc(OC)cc3)N3CCOCC3)c2)cc1 (stereo not drawn)	pPAFAH inh 32.0
CCN(CC(=O)Nc1ccccc1C(F)(F)F)C(=O)c1ccc(NC(=O)c2cccs2)cc1	none (no result: pPAFAH inh, PAFAH1B3 FP inh, PAFAH2 inh, PAFAH1B2 FP inh)
CCOc1ccc(S(=O)(=O)NCCC(=O)OCC(=O)NC(=O)c2cccn2C)cc1	pPAFAH inh 25
Cc1cc(C)nc(NC2=N[C@@H]3CCCC[C@H]3N2C(=O)Nc2cc(Cl)cc(Cl)c2)n1	none (no result: pPAFAH inh)
NS(=O)(=O)c1ccc2c(c1)C1C=CCC1C(C1CC=CCC1)N2 (stereo not drawn)	pPAFAH inh 28
Cc1cccc(OCc2nnc(SCC(=O)N(C)C3CCCCC3)o2)c1	none (no result: pPAFAH inh)
O=C(CN1c2cccc3cccc(c23)S1(=O)=O)Nc1ccc(F)c(F)c1F	none
NC(=O)CN1C(=O)NC2(CCCc3sccc32)C1=O (stereo not drawn)	none
COc1ccc(OC)c(S(=O)(=O)Nc2cc3c(cc2N2CCCC2)n(C)c(=O)c(=O)n3C)c1	none
COc1ccc2c(-c3ccccc3)cc(SCC(=O)N(C)C)nc2c1	pPAFAH inh 33.0
CC(C)c1cccc(C(C)C)c1NC(=O)COC(=O)C1CCC1	none
Cc1nn(-c2ccccc2)c(C)c1NC(=O)COC(=O)c1ccc(Cl)c(N)c1	pPAFAH inh 28
CC(O)(CS(=O)(=O)Cc1cccc(C(F)(F)F)c1)C(=O)Nc1cccc(C(F)(F)F)c1 (stereo not drawn)	PAFAH1B2 FP inh 38
O=C(O)c1cccc2c1C(=O)c1ccc(-c3ccc(Cl)c(C(F)(F)F)c3)cc1S2(=O)=O	none
O=C(O)c1[nH]c2ccccc2c1-c1ccccc1	none
COc1ccc(OCCCC(=O)OCC(=O)Nc2ccc(Cl)cn2)cc1	pPAFAH inh 26.4
Cc1cccc(C)c1C(=NCCN(C)C)c1ccccc1	none
Cc1cc(=O)oc2cc(NC(=S)NNC(=O)c3c(Cl)cnn3C)ccc12	none
CCC(CC)C(=O)Nc1nnc(S(=O)(=O)N(CC)c2ccc(OC)cc2)s1	none (no result: pPAFAH inh)
Nc1ccc2c3c(ccc([N+](=O)[O-])c13)CC2	none (no result: pPAFAH inh, PAFAH1B3 FP inh, PAFAH2 inh, PAFAH1B2 FP inh)
CCCCN(C(=O)C1CCC1)c1c(N)n(CC(C)C)c(=O)[nH]c1=O	none
O=C1C=CC2=C3c4cc(O)c(O)cc4CC3(O)COC2=C1O (stereo not drawn)	PAFAH1B3 FP inh 36, PAFAH2 inh 85 (no result: pPAFAH inh)
COc1ccc(C2CC(c3ccccc3C(F)(F)F)=NN2c2ccc(S(N)(=O)=O)cc2)cc1 (stereo not drawn)	pPAFAH inh 26.4
Cc1ccc(C(=O)NCC(=O)Nc2ccncc2)s1	none
CC1CCN(c2ccccc2NC(=O)c2ccc(Br)o2)CC1	none
COc1cc(C(=O)Nc2c(C(=O)O)[nH]c3ccccc23)cc(OC)c1OC	none (no result: pPAFAH inh)
Cc1cc(=O)oc2c3c(cc(OCC(=O)NC(Cc4ccc(Cl)cc4)C(=O)O)c12)OC(C)(C)CC3 (stereo not drawn)	pPAFAH inh 27, PAFAH2 inh 33, PAFAH1B2 FP inh 58
